NPC1 prom act = NPC1 promoter activation; Huh7 NPC1 promoter luciferase reporter, 24 h; Potency, µM (top dose mostly 9.22 µM), most hits filed as activators; 2.4% of 320,000 active; AID 485313; further: nearly all actives have a fitted effect of over 60% in size
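Readout is luciferase luminescence, reflecting NPC1 promoter activation in stably transfected Huh7 cells after 24 h compound exposure at 37 °C in reduced-serum medium with 10% FBS.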
FLuc counter = counter-screen for miR-21 project: firefly luciferase inhibitors or activators. P08659. purified FLuc, Km substrates, luminescence inhibition. Potency, µM (titrated, usually from 57.5 µM), actives largely listed as inhibitors. 6.9% of 360,000 active; further: nearly all actives have a fitted effect of over 55% in size
Target sequence (P08659 whole entry, looked up): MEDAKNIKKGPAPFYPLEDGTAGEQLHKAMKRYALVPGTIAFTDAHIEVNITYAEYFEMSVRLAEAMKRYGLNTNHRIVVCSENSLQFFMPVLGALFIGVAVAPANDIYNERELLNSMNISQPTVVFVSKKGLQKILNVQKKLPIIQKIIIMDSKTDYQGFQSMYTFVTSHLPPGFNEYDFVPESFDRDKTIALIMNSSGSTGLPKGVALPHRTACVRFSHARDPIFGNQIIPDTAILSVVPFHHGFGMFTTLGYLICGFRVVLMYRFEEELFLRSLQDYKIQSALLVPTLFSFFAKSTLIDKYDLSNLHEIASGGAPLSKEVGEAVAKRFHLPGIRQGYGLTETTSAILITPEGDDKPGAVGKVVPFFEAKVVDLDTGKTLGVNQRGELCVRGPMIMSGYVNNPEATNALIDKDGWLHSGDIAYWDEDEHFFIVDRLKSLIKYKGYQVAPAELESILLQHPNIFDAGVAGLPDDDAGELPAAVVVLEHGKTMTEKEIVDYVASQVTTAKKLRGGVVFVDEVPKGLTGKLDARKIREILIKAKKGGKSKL
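Biochemical qHTS of compounds, final roughly 60 µM downward over six points, against 10 nM purified firefly luciferase using Km concentrations of substrates (10 uM D-luciferin, 10 uM ATP) in Tris acetate pH 7.5 buffer; luminescence output.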
ELG1 repair inh = ELG1-dependent DNA repair inhibition | HEK293T ELG1-luciferase reporter, luminescence, 16 h; DNA damage induced by 5-fluorouridine | Potency, µM (highest dose often 46.1 µM), usual class: inhibitors | 2.3% of 330,000 active | AID 504467; further: nearly all actives have a fitted effect of over 55% in size
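Cells (2,000 per well) received 5-fluorouridine plus test compound or DMSO and were incubated 16 hr at 37 °C, 5% CO2. Luciferase activity was read by luminescence 30 min after ONE-Glo addition; signal suppression marked inhibition of damage-induced ELG1 function.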
ELG1 genotox = induces genotoxicity in HEK293T cells with luciferase-tagged ELG1; Potency, µM (doses to about 46 µM), usual class: activators; HEK293T ELG1-luciferase reporter, luminescence, 16 h; 1.3% of 330,000 active; AID 504466; further: nearly all actives have a fitted effect of over 60% in size
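16 hr compound incubation (37 °C, 5% CO2) of HEK293T cells carrying luciferase-tagged ELG1; luciferase then measured by ONE-Glo luminescence after 30 min at RT.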
Rab9 prom act = Rab9 promoter activation. AID 485297. Huh7 Rab9 promoter-luciferase reporter, luminescence, 24 h. 2.8% of 320,000 active. Potency, µM (highest dose often 9.22 µM), actives largely listed as activators; further: nearly all actives have a fitted effect of over 60% in size
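Using Huh7 cells stably transfected with Rab9 promoter–luciferase, compounds were incubated 24 h at 37 °C, 5% CO2; luciferase luminescence was read 10 min after reagent addition.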
SMN2 splice up = increases expression of the SMN2 splice variant. HEK293 SMN2-luciferase splicing reporter, luminescence, 30-36 h. Potency, µM (series often up to 46.1 µM), actives largely listed as activators. 2.8% of 210,000 active. AID 1458; further: nearly all actives have a fitted effect of over 55% in size
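HEK293 cells carry an SMN2 minigene-luciferase reporter in which exon 7 inclusion puts luciferase in frame. Cells were seeded at 2000 cells/well, attached for 10-12 hours, then exposed to compounds for 30-36 hours at 37C before ONE-Glo luminescence.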
A number is an active result; 0 = inactive; ? = inconclusive; - = no result given; [ ] = another dose, or the depositor's remark. This is a sample that favours compounds with a hit; in the whole collection about 9.4% have one here. The call rests on the fitted dose curve; in most records, active means well fitted curve in the direction sought with a large enough effect; inconclusive means small, poorly fitted or top-dose-only effect, or another doubt; inactive means no such curve, though single readings can be large; an effect the other way counts as inactive or inconclusive.

SMILES	NPC1 prom act	FLuc counter	ELG1 repair inh	ELG1 genotox	Rab9 prom act	SMN2 splice up
COC(=O)[C@@H]1C[C@H]1[C@@H](NC(=O)Oc1ccc(F)cc1)c1ccccc1	-	-	-	-	-	0
O=C(NC(Cc1c[nH]c2ccccc12)C(=O)N/N=C/c1cccnc1)c1cccs1 (stereo not given)	0	0	?	0	0	25µM
O=C(C[C@@H]1C/C=C\CC[C@H](Cc2ccc(F)cc2)C(=O)OC[C@@H]2CCCN2C1=O)N[C@H](CO)Cc1ccccc1	-	-	21µM	0	-	-
Nc1c(C(=O)NCc2ccccc2)nnn1Cc1cccc(Br)c1	-	0	-	-	-	0
S=C(Nc1ccccc1)Nc1nc2ccccc2n1CCOc1ccc(Br)cc1	0	0	?	?	0	0
O=C(Nc1ccccc1F)C(Cc1ccccc1)N1Cc2ccccc2C1=O (stereo not given)	-	0	-	-	-	-
O=C1c2ccccc2C(=O)N1CCSc1nc2ccccc2c(=O)n1CCCN1CCOCC1	0	0	0	0	0	0
c1ccc(Cc2nnc3sc(-c4ccc5c(c4)OCCO5)nn23)cc1	0	13µM	?	?	?	0
CN(Cc1ccco1)C(=O)c1ccc2c(c1)N(Cc1ccccc1F)C(=O)c1ccccc1S2	-	0	-	-	-	-
O=C(NCc1ccco1)c1cc2cc(Br)ccc2o1	0	16.9µM	?	0	?	-
Cn1cc(/C=N\NC(=O)c2cccs2)c2ccccc21	?	?	?	11µM	2.2µM	14µM
CCN(CC)S(=O)(=O)c1cccc(NC(=O)CCSc2ccc(Cl)cc2)c1	0	0	?	0	0	0
CCOC(=O)c1cnc2ccc(OC)cc2c1Nc1ccc(OCc2ccccc2Cl)cc1	-	0	-	-	-	0
CCN1c2ccccc2-c2nc(SCC(=O)Nc3cccc(C)c3C)ncc2S1(=O)=O	-	0	-	-	-	-
CC(C)(C)c1ccc(-c2cnco2)cc1	0	16.9µM	0	0	0	-
COC(=O)c1ccc(N2C(=O)CC(N3CCOCC3)C2=O)cc1 (stereo not given)	0	0	0	0	0	0
O=C(NCCc1cccnc1)c1cc(COc2ccc(F)cc2Cl)on1	0	19µM	0	0	0	-
Cc1ccc(/C=C/C(=O)N2CCCN(C(=O)/C=C/c3ccc(C)cc3)CC2)cc1	0	10.7µM	0	0	0	?
CC(C)c1ccc(NC(=O)C(c2ccccc2)N2CCOCC2)cc1 (stereo not given)	0	?	?	0	0	0
O=C(Nc1ccc(-c2cn3c(n2)SCC3)cc1)c1ccc2ccccc2n1	0	19µM	?	0	0	0
O=C(CSc1c2c(nc3ccccc13)CCC2)Nc1ccc(F)cc1F	-	0	-	-	-	0
COc1ccccc1NC(=O)COC(=O)C12CC3CC(CC(Br)(C3)C1)C2	-	-	0	0	-	-
O=C(OC1CCOC1=O)c1cc(-c2ccc(Br)cc2)nc2ccccc12 (stereo not given)	0	19µM	0	0	0	0
O=C(C1CCN(S(=O)(=O)Cc2ccccc2)CC1)N1CCN(c2cccc(C(F)(F)F)c2)CC1	-	0	-	-	-	-
Cc1ccc(-c2cc(C(=O)N3CCC(C)CC3)c3ccccc3n2)cc1	0	4.26µM	?	0	0	-
SMILES	NPC1 prom act	FLuc counter	ELG1 repair inh	ELG1 genotox	Rab9 prom act	SMN2 splice up
COc1cc(Cl)ccc1OCc1cc(C(=O)NC2CCc3ccccc32)no1 (stereo not given)	0	0	0	0	0	-
Nc1c(C(=O)Nc2ccccc2Cl)nnn1Cc1cccc(Cl)c1	-	0	-	-	-	0
COc1ccc(-c2nc3ccccc3c(=O)o2)cc1OC	0	8.5µM	0	0	0	0
CC(C)(CO)CNC(=O)CCc1nnc(-c2ccc(-c3ccccc3)cc2)o1	0	23.9µM	?	0	0	-
COC(=O)Cc1nc(NC(=O)c2cccs2)sc1C	?	17µM	?	0	?	-
CCOC(=O)[C@H]1[C@H]2COc3cc(OC)ccc3[C@@H]2N2C(=O)CN(CCc3c[nH]c4ccccc34)C(=O)[C@@]12C	0	0	0	0	0	-
Cc1ccc(S(=O)(=O)c2cn(Cc3ccccc3F)c3cc4c(cc3c2=O)OCO4)cc1	-	0	-	-	-	0
COc1cc(/C=N/Nc2nc3c(c(=O)n(C)c(=O)n3C)n2Cc2ccccc2)ccc1OC(=O)c1ccco1	0	0	18µM	0	0	0
O=C1c2nc3cc(-c4ccco4)[nH]n3c(=O)c2CN1C1CCCCC1	0	2.4µM	?	?	0	-
CCOc1ccc(N=c2scc(-c3ccccc3)n2CCO)cc1	0	15µM	?	0	0	?
O=C1c2cccc([N+](=O)[O-])c2C(=O)N1c1ncn[nH]1	-	-	-	-	-	0[9.22 µM]
COc1ccc(/C=C2\N=C(C)OC2=O)cc1[N+](=O)[O-]	0	0	0	0	0	-
Cc1ccc(C)c(S(=O)(=O)Nc2ccc(O)c3ccccc23)c1	0	0	?	0	0	-
